Screening data deposited in PubChem BioAssay by National Center for Advancing Translational Sciences (NCATS).
Most compounds without a hit are left out; they make up all but 21% or so of the library.
CHX counter: counter-screen hit for Shiga toxin inhibitors, cycloheximide | cell reporter, cycloheximide protein synthesis inhibition counterscreen | max response, % | 300,000 compounds, 12% hits | AID 2314; in the data active = max response mostly above about 13%, no sharp cut-off; inactive = mostly below about 14%; note: read at 38.3 µM for the half of the compounds with a filed dose; 0% is about no effect
Pf growth 96h: P. falciparum growth inhibition at 96 hour, primary screen for plastid delayed-death inhibitors. P. falciparum luciferase reporter growth, 96 h. Potency, µM (titrated, usually from 28.7 µM), inactives show at the highest dose activity change, negative = inhibition, most hits filed as inhibitors. 320,000 compounds, 6.9% hits; note: potency is the fitted concentration of half-maximal effect; % is set by controls: 0 for no effect and ±100 for the full control effect
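Compounds incubated with erythrocytes infected by luciferase-expressing P. falciparum (2% hematocrit, 0.05% parasitemia final) for 96 hours, 37 C in 5% CO2. Growth inhibition scored as decreased luciferase luminescence.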
NS1 inh: influenza NS1 inhibition; Potency, µM (highest dose often 46.1 µM), inactives show at the highest dose activity, positive = more growth; 270,000 compounds, 0.4% hits; calls by dose curve; note: potency is the fitted concentration of half-maximal effect; actives are rising curves; nearly all actives have a fitted effect of over 50% in size
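S. cerevisiae expressing influenza A NS1, grown in glucose, washed, then diluted 1:100 into pH 6.0 -URA galactose medium with 23 nl compound. Growth recovery read as OD600; NS1-free strain serves as control.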
Pf growth 48h: inhibits P. falciparum growth in the first generation, 48 h; P. falciparum luciferase growth in erythrocytes, 48 h; Potency, µM (doses to about 28.7 µM), inactives show top-dose activity change, negative = inhibition, most hits filed as inhibitors; 310,000 compounds, 5.9% hits; AID 504832; note: potency is the fitted concentration of half-maximal effect; % is set by controls: 0 for no effect and ±100 for the full control effect
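Compounds are pin-transferred into medium, infected erythrocytes (2% hematocrit, 0.1% parasitemia final) are added, and plates sit one parasite generation at 37 C in 5% CO2. Detection reagent is then added and luminescence measured.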
Giardia FBPA inh: Giardia lamblia aldolase inhibition; A8B2U2; purified Giardia FBPA; Potency, µM (titrated, usually from 59.6 µM), inactives show top-dose activity, negative = inhibition, actives largely listed as inhibitors; 290,000 compounds, 0.71% hits; AID 2451; note: potency is the fitted concentration of half-maximal effect; % is set by controls: 0 for no effect and ±100 for the full control effect; nearly all actives have a fitted effect of over 55% in size
Target sequence (A8B2U2 whole entry, looked up): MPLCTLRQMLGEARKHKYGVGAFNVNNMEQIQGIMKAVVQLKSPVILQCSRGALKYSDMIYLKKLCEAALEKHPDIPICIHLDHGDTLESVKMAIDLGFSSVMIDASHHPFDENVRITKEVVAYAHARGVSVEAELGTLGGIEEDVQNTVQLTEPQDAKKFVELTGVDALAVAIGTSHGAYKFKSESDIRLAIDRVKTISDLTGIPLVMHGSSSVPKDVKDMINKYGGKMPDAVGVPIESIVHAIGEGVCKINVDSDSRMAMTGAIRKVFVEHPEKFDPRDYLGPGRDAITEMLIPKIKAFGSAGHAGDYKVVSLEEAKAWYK
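40 nM FBPA preincubated 10 min at RT with compound (up to 57.5 uM final), then substrate plus GAPDH/TPI/NAD/arsenate coupling and diaphorase/resazurin added. Fluorescence read after 20 min at RT, 525/598 nm.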
Shiga inhibitor: blocks Shiga toxin action in Vero cells; 290,000 compounds, 9.2% hits; AID 2315; Vero cells, Shiga toxin protein synthesis inhibition reporter; inhibition, % at 38.7 µM; in the data active = inhibition mostly above about 28%, no sharp cut-off; inactive = mostly below about 43%; note: 0% is about no effect
The depositor's hits bear a star; u = inconclusive; x = not tested or not shown; + = active, no number; [ ] = dose if it differs, or a comment. Unless noted, calls come from the whole dose curve; as a rule, active = well fitted curve in the direction sought with a large enough effect; inconclusive = small, poorly fitted or top-dose-only effect, or another doubt; inactive = no such curve, though single readings can be large; an effect the other way counts as inactive or inconclusive.

SMILES | CHX counter | Pf growth 96h | NS1 inh | Pf growth 48h | Giardia FBPA inh | Shiga inhibitor
CN1N=C(C(=O)N2CCc3c([nH]c4ccccc34)C2c2ccccc2Cl)CCC1=O (stereo not given) | 42.7* | 10.4µM* | 7.7% | 1.65µM* | 1.1% | 74.0*
COC(=O)C1C(=O)C2=C(CC1C)NC(C)=C(C(=O)OC1CCCC1)C2c1ccc(N(C)C)cc1 (stereo not given) | 5.7 | -6.9% | -45.3% | 5.22µM* | -13.1% | -21.5
O=C(NCc1ccco1)c1ccc2c(c1)N(Cc1ccc(Cl)cc1)CCS2 | 8.3* | u | 1.8% | u | -9.6% | 44.6*
O=C(Nc1cnn(Cc2ccc(F)cc2)c1)c1cc(-c2ccco2)on1 | 11.7* | u | x | 12.9% | -2.0% | 13.2
O=C(Nc1ccc(CN2CCOCC2)cc1)c1ccc(-c2ccc(Cl)cc2Cl)o1 | 7.8 | -4.5% | -1.2% | 2.08µM* | -12.1% | -7.5
CCOC(=O)C1(CC2CCCCO2)CCN(Cc2nc3ccccc3nc2C)CC1 (stereo not given) | -2.7 | 11.7µM* | 3.9% | u | -0.3% | 9.5
Nc1c2c3c(sc2nc(=O)n1N)CCCC3 | -3.3 | 6.57µM* | 7.4% | 7.6% | -6.8% | -5.8
Cc1ccc(S(=O)(=O)NCC(=O)N(c2ccccc2)C(C(=O)NCc2ccccc2)c2ccco2)cc1 (stereo not given) | 0.4 | 13.1µM* | -9.2% | -15.3% | -7.5% | -8.3
COc1ccc(C(=O)Oc2ccc(/C=N/NC(=O)c3cccnc3)cc2OC)cc1 | x | -14.5% | x | 10.2% | x | x
CS(=O)(=O)N1CCN(c2ccc(NC(=O)Cc3ccccc3)cc2)CC1 | 21.9 | -16.9% | 12.7% | x | -4.5% | 43.5
Cc1ccc2nc(-c3ccc(SCC(=O)O)nc3)[nH]c2c1 | 24.0 | u | 1.9% | 80.5% | -14.9% | 27.0
O=C1C(C=NCc2ccccn2)=C(O)c2ccccc21 | 58.8* | 3.0% | -0.5% | 184.1% | -23.1% | 136.3*
O=C(O)C1CC=CCC1C(=O)NNS(=O)(=O)c1ccccc1 (stereo not given) | -9.4 | u | -0.1% | -7.6% | 0.3% | -4.6
CC(C(=O)NCCC1=CCCCC1)N1C(=O)c2ccccc2C1=O (stereo not given) | -2.5 | 5.86µM* | 3.4% | -18.5% | 0.7% | -11.0
COc1ccc(CNC(=O)CN2CCN(S(=O)(=O)c3cccs3)CC2)cc1OC | 0.9 | 9.3% | x | 8.9% | -1.6% | 13.5
COc1ccc(C)cc1S(=O)(=O)Nc1cccnc1 | 1.6 | 6.57µM* | 2.1% | 24.3% | -3.7% | 9.0
CC(C)CO/N=C1/C[C@@H](O)[C@@H](O)[C@@H]2[C@@H]3C(=O)N(Cc4ccccc4)C(=O)[C@H]3CC[C@H]12 | x | x | x | x | -0.1%[12.9 µM] | x
Cc1cccc(-n2c(SCC(=O)c3c(N)n(C4CC4)c(=O)[nH]c3=O)nnc2N2CCOCC2)c1 | x | 5.22µM* | x | u | x | x
C[C@@H](C(=O)N1CCN(C(=O)OC(C)(C)C)CC1)n1cc(-c2cn([C@@H](C)C(=O)N3CCN(C(=O)OC(C)(C)C)CC3)nn2)nn1 | 4.5 | 70.8% | -4.3% | 37.4% | 12.2% | -20.4
NC(=O)C1CCN(C(=O)COc2ccc3ccc(=O)oc3c2)CC1 | -0.8 | 7.3% | 4.9% | 48.8% | -4.5% | -3.9
Cc1ccc2cc(NC(=O)c3ccccc3C)ccc2n1 | 33.7* | 150.1% | -5.4% | 6.0%[0.00184 µM] | -0.3% | 81.3*
COc1ccc(C2c3ccc(O)cc3Oc3ncn(Cc4ccco4)c(=N)c32)cc1OC (stereo not given) | -3.8 | -30.2% | 8.2% | u | -0.1% | -3.4
O=C(Cn1nnc(-c2ccc3c(c2)OCO3)n1)N1CCOCC1 | 12.6 | 6.0% | -1.1% | 32.0% | 4.6% | 83.0
Cc1ccccc1Oc1nnc(-c2cccs2)c2ccccc12 | -0.3 | u | -0.5% | -6.5% | 2.8% | -12.5
Cc1ccc(S(=O)(=O)/C(C#N)=C/c2c[nH]c3ccccc23)cc1 | -2.6 | x | 3.5% | -16.2% | -3.7% | -13.1
O=C(Nc1ccc(Cl)cc1Cl)c1ccc2c(c1)OCCO2 | x | 495.0% | x | 357.8% | x | x
COc1ccc(OC)c(NC(=O)c2ccc(-c3csc(C)n3)cc2)c1 | 16.2* | 0.7% | -75.0% | u | 1.5% | x
COc1ccc(C(=O)CN2CCN(S(=O)(=O)c3cccc([N+](=O)[O-])c3)CC2)cc1OC | 3.3 | u | 5.1% | -2.8% | -12.9% | -10.2
CC(=O)/C(N=Nc1cccc(C(F)(F)F)c1)=C(\C)O | 1.0 | -0.4% | x | -10.7% | -0.7% | 11.4
